Results filed as inconclusive are left out. Active and inactive are the calls of the source. Calls come from the whole dose curve; as a rule, active = well fitted inhibition curve with a large enough effect; inconclusive = small, poorly fitted or top-dose-only effect; inactive = flat fitted curve, though single readings scatter.
Experiments:
Experiment in all cases: qHTS profiling for inhibitors of Plasmodium falciparum proliferation (AID 504749); note: nearly all actives have a fitted effect of over 60% in size
Conditions in all cases: P. falciparum in erythrocytes, SYBR Green DNA, 72 h; series mostly up to 28.7 µM
CP325 = system: CP325
In short: (§1)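 Infected RBCs, 0.3% parasitemia/2.5% Hct final; cpd 72 h, 37 C, 5% CO2; lysis buffer with saponin/triton/SYBR Green I, o/n RT dark; FI 485/535; norm. to artemisinin (0.29 uM) and DMSO.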

CP329 = system: CP329
In short: as §1

CP335 = system: CP335
In short: as §1

DFO2036 = system: DFO2036
In short: as §1

DIV14 = system: DIV14
In short: as §1

DIV30 = system: DIV30
In short: as §1

Dd2 = system: Dd2
In short: as §1

ECU = system: ECU
In short: as §1

FAB9 = system: FAB9
In short: as §1

GB4 = system: GB4
In short: as §1

HB3 = system: HB3
In short: as §1

ICS = system: ICS
In short: as §1

JCK = system: JCK
In short: as §1

N140 = system: N140
In short: as §1

P93_24 = system: P93_24
In short: as §1

P94_40 = system: P94_40
In short: as §1

PAD = system: PAD
In short: as §1

PC15 = system: PC15
In short: as §1

PC26 = system: PC26
In short: as §1

DIV17 = system: DIV17
In short: as §1

Measured: Potency
Potency is the fitted concentration of half-maximal effect.

CC(=O)Nc1ccc(OCCOCCOc2ccc(NC(C)=O)cc2)cc1
not listed: DIV17
inactive: all other assays above

FC(F)(F)C(Cl)Br (configuration not stated)
not listed: DIV17
inactive: all other assays above

Cc1c(NC(C)C)c(=O)n(-c2ccccc2)n1C
not listed: ECU | ICS
inactive: all other assays above

O=C1CC[C@@H](C(=O)O)N1
not listed: GB4 | ICS | P93_24 | DIV17
inactive: all other assays above

O=C(O)Cn1c(C(=O)Nc2nc(-c3ccccc3Cl)cs2)cc2ccccc21
not listed: ICS
inactive: all other assays above

O=C(O)c1ccc[n+]([O-])c1
not listed: DIV14
inactive: all other assays above

CC(=O)SC[C@@H](Cc1ccccc1)C(=O)NCC(=O)OCc1ccccc1
not listed: ICS
inactive: all other assays above

Cc1ccc(S(=O)(=O)NC(=O)NC2CCCCC2)cc1
not listed: Dd2
inactive: all other assays above

Cc1cc(NC(=O)C2=C(O)c3ccccc3S(=O)(=O)N2C)no1
not listed: DIV17
inactive: all other assays above

O=C(O)CCCCC1CCSS1 (configuration not stated)
not listed: DIV14
inactive: all other assays above

CC(C)CCCC(C)CCCC(C)CCCCC(C)CCCC(C)CCCC(C)C (configuration not stated)
not listed: P94_40
inactive: all other assays above

Cc1ncc(CO)c(CN)c1O
not listed: P93_24 | PAD
inactive: all other assays above

O=C(O)c1cc(=O)c2ccccc2o1
not listed: GB4 | DIV17
inactive: all other assays above

O=C(O)COC(=O)Cc1ccccc1Nc1c(Cl)cccc1Cl
not listed: P93_24
inactive: all other assays above

COc1cc(C(=O)NCCCCCC(=O)O)cc(OC)c1OC
not listed: JCK
inactive: all other assays above

NC(=O)NS(=O)(=O)c1ccc(N)cc1
not listed: ICS
inactive: all other assays above

Cn1c([N+](=O)[O-])cnc1COC(N)=O
not listed: DIV17
inactive: all other assays above

CC(=O)NS(=O)(=O)c1ccc(N)cc1
not listed: P93_24
inactive: all other assays above

Cc1cc(O)cc(C)c1Cl
inactive: CP325 | CP329 | FAB9
active: ICS 3550 nM | PC26 12000 nM

CCN1CC(CCN2CCOCC2)C(c2ccccc2)(c2ccccc2)C1=O (configuration not stated)
active: Dd2 12600 nM
not listed: CP335 | DIV14 | ECU | GB4 | ICS | N140 | P93_24 | P94_40
inactive: all other assays above

O=C(c1ccccc1)C(O)c1ccccc1 (configuration not stated)
not listed: DIV14 | GB4 | DIV17
inactive: all other assays above

Cc1c(Cn2ccnc2)c2ccccc2n1CCC(=O)O
not listed: CP325
inactive: all other assays above

N[C@@H](Cc1ccc(O)cc1)C(=O)O
not listed: CP325 | DIV30
inactive: all other assays above

COC(=O)c1ccccc1C(=O)c1ccc(OCCN2CCCCC2)cc1
not listed: DIV14 | Dd2 | DIV17
inactive: all other assays above

CCCCCCCCCCCCCCCCCCO
not listed: DIV14 | DIV17
inactive: all other assays above

Cc1cc(C)c(NC(=O)CN(CC(=O)O)CC(=O)O)c(C)c1Br
not listed: DFO2036 | ECU | N140 | P93_24 | P94_40 | PAD
inactive: all other assays above

Cc1cccc(C(=O)O)c1O
not listed: DIV14 | DIV17
inactive: all other assays above

Nc1ncnc(Nc2ccccc2)n1
not listed: CP335 | DFO2036 | DIV17
inactive: all other assays above

CCCCCCCCCCOc1cc2c(=O)c(C(=O)OCC)c[nH]c2cc1OCC
active: CP335 1.3 nM | DFO2036 1.4 nM | DIV14 5.4 nM | DIV17 6.7 nM | Dd2 2.8 nM | ECU 2.8 nM | FAB9 5 nM | GB4 2.1 nM | HB3 2 nM | ICS 3.2 nM | JCK 35.5 nM | N140 2.2 nM | P93_24 3.2 nM | P94_40 3.2 nM | PAD 3.5 nM | PC15 6.3 nM
